The target of assay [1] is Glutathione peroxidase 1 (Homo sapiens) (UniProt P07203). Put plainly: Primary qHTS Assay for Inhibitors of Recombinant Selenoprotein Glutathione Peroxidase 1 (GPX1) (AID 1845191). Note: nearly all actives have a fitted effect of over 65% in size. Note: potency is the fitted concentration of half-maximal effect. The gist of the method: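 GR-coupled assay: compounds preincubated 30 min at room temperature with GPX1, then reaction started with CHP; final 10 nM GPX1, 1 mM GSH, 0.5 mM CHP, 0.5 mM NADPH, 100 nM GR, 0.01% BSA, pH 7.5 Tris buffer. NADPH fluorescence (340/450 nm) read at 0 and 15 min.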
(In qHTS, concentration-response curves come from the screen itself.)

In assay [2] the target is Phospholipid hydroperoxide glutathione peroxidase GPX4 (Homo sapiens) (UniProt P36969). Put plainly: Primary qHTS Assay for Inhibitors of Recombinant Selenoprotein Glutathione Peroxidase 4 (GPX4) (AID 1845192). Note: nearly all actives have a fitted effect of over 65% in size. Note: potency is the fitted concentration of half-maximal effect. A digest of the protocol:
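GR-coupled assay: recombinant GPX4 preincubated 30 min with compound at room temperature; final 200 nM GPX4, 1 mM GSH, 0.5 mM cumene hydroperoxide, 0.5 mM NADPH, 100 nM GR, 0.01% BSA, pH 7.5 Tris. NADPH fluorescence (340/450 nm) read at 0 and 15 min.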

The target in assay [3] is Luciferin 4-monooxygenase (Photinus pyralis) (UniProt P08659). The assay can be described thus: Primary firefly luciferase (FLuc) qHTS assay for identification of artifact compounds. (AID 1845220). Note: nearly all actives have a fitted effect of over 60% in size. The gist of the method: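 Enzymatic FLuc inhibition assay: compounds pre-exposed to luciferin/ATP (10 uM each) for 15 min, then purified P. pyralis enzyme at 10 nM added. Read-out: luminescence at 5 min.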

Assay [4] in a line: Primary fluorescence-based thiol-reactive (MSTI) qHTS assay for identification of artifact compounds. (AID 1845221). Note: nearly all actives have a fitted effect of over 65% in size. Note: potency is the fitted concentration of half-maximal effect. The gist of the method:
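Thiol-reactive compounds detected by quenching of 4 uM MSTI fluorescence (525/598 nm) after 1 h room-temperature dark incubation in PBS pH 7.4, 2% DMSO. qHTS titration; percent inhibition Hill-fitted against Acetyl-MSTI/MSTI controls.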

Assay [5] has as its system Nanoluciferase (engineered Oplophorus gracilirostris luciferase). The assay can be described thus: Primary Nanoluciferase (NLuc) qHTS assay for identification of artifact compounds. (AID 1845222).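 Note: NLuc secreted into diluted conditioned medium of S16 cells; series mostly up to about 54 µM.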 The gist of the method: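 S16 cell supernatant NLuc, 1:55; cpds qHTS; 15 min RT dark; Nano-Glo substrate 1:100, 5 min; luminescence; Hill fit of % inhibition.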
A short description of assay [6]: Primary redox qHTS assay for identification of artifact compounds. (AID 1845223). The gist of the method: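 Amplex Red (25 uM) and HRP (250 mU/mL) in HBSS, with compounds for 15 min, then 250 uM DTT for 30 min, room temperature, dark. Fluorescence 525/598 nm read; normalized to DMSO and 10 uM DA3003; Hill fit.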

The structures appear in SMILES notation. Values without a mark were called inactive. Records with an inconclusive call do not appear. Calls of active or inactive are those of the source. Calls come from the whole dose curve; as a rule, active = well fitted curve in the direction sought with a large enough effect; inconclusive = small, poorly fitted or top-dose-only effect, or another doubt; inactive = no such curve, though single readings can be large; an effect the other way counts as inactive or inconclusive.

Sequence of Phospholipid hydroperoxide glutathione peroxidase GPX4 (Homo sapiens) (P36969 whole entry, looked up): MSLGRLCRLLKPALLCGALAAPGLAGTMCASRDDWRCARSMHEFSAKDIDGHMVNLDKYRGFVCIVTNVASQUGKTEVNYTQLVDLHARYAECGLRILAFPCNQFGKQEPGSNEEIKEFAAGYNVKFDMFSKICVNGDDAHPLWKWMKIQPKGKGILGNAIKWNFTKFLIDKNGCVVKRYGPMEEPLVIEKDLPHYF
Sequence of Glutathione peroxidase 1 (Homo sapiens) (P07203 whole entry, looked up): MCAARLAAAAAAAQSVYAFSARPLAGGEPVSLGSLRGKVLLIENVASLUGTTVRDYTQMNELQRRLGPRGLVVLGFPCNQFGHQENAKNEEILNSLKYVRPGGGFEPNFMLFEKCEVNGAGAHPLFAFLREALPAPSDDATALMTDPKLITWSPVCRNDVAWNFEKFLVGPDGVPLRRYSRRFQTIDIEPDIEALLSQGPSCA

In the case of `CN(C)CC1CCOC1(c1ccccc1)c1ccccc1` (stereo unspecified), the Potency result in assay [1], in assay [2], in assay [3], in assay [4], in assay [5] and in assay [6] was “inactive” in each case.
With `COc1ccc(Oc2cc(C)c(-c3csc(NC(=O)c4ccncc4)n3)c(C)c2)cc1`, the Potency result in assay [1], in assay [2], in assay [3], in assay [4], in assay [5] and in assay [6] was “inactive” throughout.
For the compound `CCNC(=O)Nc1ncc(-c2cc(-c3c(C)cc(OC)cc3C)nc(-c3cnccn3)n2)s1`, the Potency entry in assay [1], in assay [2], in assay [3], in assay [4], in assay [5] and in assay [6] was “inactive” in each case.
`CC1CCC2(C(=O)O)CCC3(C)C(=CCC4C5(C)CCC(OC(=O)/C=C/c6ccccc6)C(C)(C)C5CCC43C)C2C1C` (stereo unspecified): the Potency result in assay [1], in assay [2], in assay [3], in assay [4], in assay [5] and in assay [6] was “inactive” in each case.
Turning to `C=C1C(=O)OC2CC(C)=C(C(C)CCCO)C(O)C12` (stereo unspecified), the Potency result in assay [1], in assay [2], in assay [3], in assay [5] and in assay [6] was “inactive” each time. In assay [4], the Potency is 5.97 µM (active).
For `O=C1CCC(c2ccccc2)(C2CCN(Cc3ccc(I)cc3)CC2)C(=O)N1` (stereo unspecified), the Potency result in assay [1], in assay [2], in assay [3], in assay [4], in assay [5] and in assay [6] was “inactive” each time.
As for `C=CC1(C)C=C2CCC3C(C)(C)C(O[C@@H]4O[C@@H](CO)[C@H](O)[C@H]4O)CCC3(C)C2CC1O[C@@H]1O[C@H](C)[C@H](O)[C@H](O)[C@H]1O` (stereo partly specified), the Potency result in assay [1], in assay [2], in assay [3], in assay [4], in assay [5] and in assay [6] was “inactive” throughout.
In the case of `Cc1ccccc1CN1C2=NCCN2C(=O)C2=C1CCN(Cc1ccccc1)C2`, the Potency result in assay [1], in assay [2], in assay [3], in assay [4], in assay [5] and in assay [6] was “inactive” each time.
For the compound `O=C(c1ccc2nccnc2c1)N1CCCCC1`, the Potency result in assay [1], in assay [2], in assay [3], in assay [4], in assay [5] and in assay [6] was “inactive” throughout.
In the case of `COc1cc2occc2c(O[C@@H]2O[C@H](CO)[C@@H](O)[C@H](O)[C@H]2O)c1CCC(=O)O`, the Potency in assay [1] was 11.1 µM (active); in assay [2], 11.1 µM (active); in assay [4], 5.19 µM (active). In addition, the Potency entry in assay [3], in assay [5] and in assay [6] was “inactive” in each case.
As for `NC1CCCCN(c2c(F)cc3c(=O)c(C(=O)O)cn(C4CC4)c3c2Cl)C1` (stereo unspecified), the Potency result in assay [1], in assay [2], in assay [3], in assay [4], in assay [5] and in assay [6] was “inactive” each time.
Regarding `CCOCc1cc(OC)c(-c2ccc(C[C@H](NC(=O)c3c(F)cccc3F)C(=O)O)cc2)c(OC)c1`, the Potency entry in assay [1], in assay [2], in assay [3], in assay [4], in assay [5] and in assay [6] was “inactive” in each case.
For `CC1(C)CCCC2(C)C1C(O)C=C(CO)C2(O)CO` (stereo unspecified), the Potency result in assay [1], in assay [2], in assay [3], in assay [4], in assay [5] and in assay [6] was “inactive” throughout.
With `CC(C)CC(=O)O[C@@H]1OC=C(CO[C@@H]2O[C@H](CO)[C@@H](O)[C@H](O)[C@H]2O)[C@H]2[C@@H]3O[C@H]3[C@@](O)(CO)[C@@H]12`, the Potency entry in assay [1], in assay [2], in assay [3], in assay [4], in assay [5] and in assay [6] was “inactive” in each case.
For `CC1(C)CCCC2(C)C1CC(=O)C13CC(CCC12)C(O)(CO)C3` (stereo unspecified), the Potency result in assay [1], in assay [2], in assay [3], in assay [4], in assay [5] and in assay [6] was “inactive” throughout.
Take `Cn1c(=O)n(-c2ccc(C(C)(C)C#N)cc2)c2c3cc(C#Cc4cccnc4)ccc3ncc21`: the Potency entry in assay [1], in assay [2], in assay [3], in assay [4], in assay [5] and in assay [6] was “inactive” throughout.
Regarding `O=C1CCC(=O)N(O)CCCCCNC(=O)CCC(=O)N(O)CCOCCNC(=O)CCC(=O)N(O)CCCCCN1`, the Potency result in assay [1], in assay [2], in assay [3], in assay [4], in assay [5] and in assay [6] was “inactive” each time.
For the compound `C[C@@H]1CC[C@]2(C(=O)O)CC[C@]3(C)C(=CCC4[C@@]5(C)CC[C@H](O)C(C)(C)C5C(O)C[C@]43C)[C@@H]2[C@]1(C)O` (stereo partly specified), the Potency result in assay [1], in assay [2], in assay [3], in assay [5] and in assay [6] was “inactive” in each case. The Potency in assay [4] is 13 µM (active).
Turning to `Cc1cccc(S(=O)(=O)N2CCC[C@@H]2CCN2CCC(C)CC2)c1`, the Potency entry in assay [1], in assay [2], in assay [3], in assay [4], in assay [5] and in assay [6] was “inactive” in each case.
With `CCOc1cc2ncc(C#N)c(Nc3ccc(F)c(Cl)c3)c2cc1NC(=O)/C=C/CN(C)C`, the Potency entry in assay [1], in assay [2], in assay [3], in assay [4], in assay [5] and in assay [6] was “inactive” in each case.
As for `CCOC(=O)c1sc(NC(=O)[C@H](C(C)C)n2c(=O)[nH]c3ccccc3c2=O)nc1C`, the Potency result in assay [1], in assay [2], in assay [3], in assay [4], in assay [5] and in assay [6] was “inactive” in each case.

The values above are taken from PubChem BioAssay (NCATS).
